Several values for one entry are separate records, joined by “and”; a condition that tells them apart may be missing. Identical values can stand only once. Records with an inconclusive call do not appear. Activity calls are given as the source filed them. Calls come from the whole dose curve; as a rule, active = well fitted curve in the direction sought with a large enough effect; inconclusive = small, poorly fitted or top-dose-only effect, or another doubt; inactive = no such curve, though single readings can be large; an effect the other way counts as inactive or inconclusive.
Experiment: Primary qHTS for inhibitors of nuclear receptor binding SET domain protein 2 (NSD2) in an isogenic RCH-ACV NSD2 p.E1099K mutant (9B) (AID 1645876)
Conditions: RCH-ACV NSD2 E1099K (9B) viability, CellTiter-Glo, 72 h; series mostly up to 44.9 µM; activity change, negative = viability loss: at the top concentration
% is set by controls: 0 for no effect and ±100 for the full control effect.
Note: nearly all actives have a fitted effect of over 70% in size.

| Compound | activity change, negative = viability loss | Potency | outcome |
| --- | --- | --- | --- |
| COc1ccccc1CN[C@H]1C2CCN(CC2)[C@H]1C(c1ccccc1)c1ccccc1 | -20.8% (inactive) |  |  |
| Clc1ccc(OCC2=NCCN2)cc1Cl | -3.73% (inactive) |  |  |
| COc1cc(C)[nH]c(=O)c1CNC(=O)c1c(C)n([C@H](C)C2CCOCC2)c2ccccc12 |  | inactive |  |
| Cc1c(Cl)cccc1S(=O)(=O)Nc1nc(CC(=O)N2CCN(C)CC2)cs1 |  |  | inactive |
| CC(C)(C)c1cc(C(C)(C)C)c2c(c1)C(O)(C(F)(F)F)C(=O)O2 (stereo unspecified) | -11.9% (inactive) |  |  |
| COc1cc(CCNCc2ccccc2O)c(OC)cc1C#N | -18.1% (inactive) |  |  |
| COC(=O)N1CCN(C(=O)Cc2ccc(Cl)c(Cl)c2)[C@@H](CN2CCCC2)C1 | 0.0383% (inactive) |  |  |
| Cn1ncnc1COc1nn2c(-c3c(F)cccc3F)nnc2cc1C1CCC1 |  |  | inactive |

Experiment: Primary qHTS for inhibitors of nuclear receptor binding SET domain protein 2 (NSD2) in an RCH-ACV wild type WT cells (2C) (AID 1645877); note: potency is the fitted concentration of half-maximal effect
Conditions: RCH-ACV (leukaemia line) NSD2 WT (2C) viability, CellTiter-Glo, 72 h; series mostly up to 44.9 µM; activity change, negative = cell killing: at the top concentration

| Compound | outcome | activity change, negative = cell killing | Potency |
| --- | --- | --- | --- |
| CCCCCCn1c(=O)c(C(=O)Nc2ccc(C(=O)OCCC)cc2)c(O)c2ccccc21 | inactive [at 9.23 µM] |  |  |
| OCCCCC#Cc1cncc(OC[C@@H]2CCN2)c1 | inactive |  |  |
| Cc1cc(C(=O)CN2CCCC2)c(C)n1-c1ccc(F)cc1 |  | -20.1% (inactive) |  |
| CCc1c(C(=O)C(N)=O)c2c(OCC(=O)OC)cccc2n1Cc1ccccc1 |  | -7.19% (inactive) |  |
| C[CH2][Hg][S]c1ccccc1C(=O)O |  |  | 841 nM (active) |
| CN(C(=O)Cc1ccccc1)C(CN1CCCC1)c1ccccc1 (stereo unspecified) |  | -11.1% (inactive) |  |
| CCc1[nH]c2ccc(OC)cc2c1CCN(C)C |  | -12.4% (inactive) |  |
| Cc1cn(C[C@H](N)C(=O)O)c(=O)n(Cc2cc(-c3ccccc3)sc2C(=O)O)c1=O | inactive |  |  |
| CCOc1ccccc1-n1c(C(C)N2CCN(C(=O)COc3ccc(Cl)cc3)CC2)nc2ccccc2c1=O (stereo unspecified) |  |  | 365 nM (active) and 372 nM (active) |
| CC(C)[C@@H](CN1CC[C@@](C)(c2cccc(O)c2)[C@@H](C)C1)NC(=O)[C@H]1Cc2ccc(O)cc2CN1 |  |  | 14500 nM (active) |
| CC(N)Cc1c[nH]c2ccccc12 (stereo unspecified) | inactive |  |  |
| Clc1ccc(OCC2=NCCN2)cc1Cl |  | -20.9% (inactive) |  |
| COc1cc(C)[nH]c(=O)c1CNC(=O)c1c(C)n([C@H](C)C2CCOCC2)c2ccccc12 | inactive |  |  |
| Cc1c(Cl)cccc1S(=O)(=O)Nc1nc(CC(=O)N2CCN(C)CC2)cs1 | inactive |  |  |
| CC(C)(C)c1cc(C(C)(C)C)c2c(c1)C(O)(C(F)(F)F)C(=O)O2 (stereo unspecified) |  | -15.1% (inactive) |  |
| COc1cc(CCNCc2ccccc2O)c(OC)cc1C#N |  | -28.9% (inactive) |  |
| COC(=O)N1CCN(C(=O)Cc2ccc(Cl)c(Cl)c2)[C@@H](CN2CCCC2)C1 | inactive |  |  |
| Cn1ncnc1COc1nn2c(-c3c(F)cccc3F)nnc2cc1C1CCC1 | inactive |  |  |

From PubChem BioAssay (NCATS)
